# Laboratory results as given in the supplement of paper PMC5662767.
# Where a name gives a salt, the structure may show the parent alone.
# Test system: Drosophila S2 cl14 SmoIP sensor cells
# Assay: normalized SmoIP GFP fluorescence (untreated unstimulated = 0%, untreated Hh-stimulated = 100%); higher = more Smo activation sensor fluorescence
# Conditions: compound concentration: 2 uM, 24 h
# [1] = stimulation: Hh conditioned medium (+Hh)
# [2] = stimulation: mock conditioned medium (-Hh)
# 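Further: flow cytometry read-out as median GFP intensity of gated cells, compounds added 30 min before Hh-conditioned or mock medium, mock-treated cells serving as unstimulated baseline.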
SMILES,normalized SmoIP GFP fluorescence [1],normalized SmoIP GFP fluorescence [2]
CN(C)CC(=O)Nc1ccc2[nH]c(=O)c3ccccc3c2c1,113%,-1.97%
O=C(O)COCCN1CCN(C(c2ccccc2)c2ccc(Cl)cc2)CC1 (centres undefined) [Cetirizine-di-hcl],90.4%,-7.27%
CCOc1cc([C@@H](CS(C)(=O)=O)N2C(=O)c3cccc(NC(C)=O)c3C2=O)ccc1OC,142%,-14.5%
Cc1ccc(S(=O)(=O)OCC(=O)Nc2ccc(C(=O)O)c(O)c2)cc1,112%,-9.58%
CC(C)C(=O)Oc1ccc(CO)cc1[C@H](CCN(C(C)C)C(C)C)c1ccccc1 [Fesoterodine-fumarate-Toviaz],110%,-4.53%
CNS(=O)(=O)Cc1ccc2[nH]cc(CCN(C)C)c2c1 [Sumatriptan-succinate],99.3%,1.57%
CCC1=C(C)CN(C(=O)NCCc2ccc(S(=O)(=O)NC(=O)N[C@H]3CC[C@H](C)CC3)cc2)C1=O [Glimepiride],94.8%,3.18%
O=C(CCCS)NC1CCN(C(=O)COc2ccc(Cl)cc2Cl)CC1 [k-ras-g12c-inhibitor-6],113%,-2.82%
CCCC(CCC)C(=O)O [Sodium-valproate],110%,-4.68%
COc1ccc(Cn2ccc3ccc(C(=O)NO)cc32)cc1,111%,-8.59%
O=C(/C=C/c1cccc(S(=O)(=O)Nc2ccccc2)c1)NO [Belinostat],189%,54.6%
Cc1nccn1CC1CCc2c(c3ccccc3n2C)C1=O (centres undefined) [Ondansetron-hydrochloride],109%,-2.96%
